Compound activity as filed in PubChem BioAssay.
HEK293 tox – Cytotoxic Profiling in HEK 293 Cell Line of Diverse Libraries Using Quantitative High-Throughput Screening; HEK 293 viability, ATP luminescence (CellTiter-Glo), 48-72 h; Potency, µM (titrated, usually from 115 µM), inactives show top-dose activity change, negative = cytotoxicity, usual class: inhibitors; 94,000 compounds, 6.6% hits; AID 1345083, 2018; note: nearly all actives have a fitted effect of over 60% in size
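qHTS cytotoxicity; HEK 293, 250 cells/well; compound pinned; 48 or 72 hr, 37 degree Celsius, 5% CO2, 95% humidity; CellTiter-Glo, 10 min RT; luminescence (ATP).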
NIH3T3 tox – Cytotoxic Profiling in NIH 3T3 Cell Line of Diverse Libraries Using Quantitative High-Throughput Screening. NIH 3T3 viability, CellTiter-Glo ATP luminescence, 48-72 h. Potency, µM (doses to about 96.7 µM), without a hit: at the top dose activity change, negative = cytotoxicity, hits mostly inhibitors. 94,000 compounds, 4.3% hits. AID 1345082, 2018; note: nearly all actives have a fitted effect of over 55% in size
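Mouse fibroblast NIH 3T3 cells, 400 per well, received compound via pintool and were incubated for 48 or 72 hr prior to CellTiter-Glo ATP luminescence measurement.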
NPR1 antag – Natriuretic polypeptide receptor (hNpr1) antagonism - Primary qHTS | Atrial natriuretic peptide receptor 1 (Homo sapiens), P16066 | HEK293 hNpr1 GloSensor cGMP, ANP-stimulated luminescence | Potency, µM (titrated, usually from 46.3 µM), without a hit: top-dose activity change, negative = inhibition, usual class: inhibitors | 76,000 compounds, 1.6% hits | AID 1347048, 2019; calls by dose curve; note: nearly all actives have a fitted effect of over 60% in size
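HEK293 cells stably expressing human Npr1 and cGMP GloSensor pGS-40F, loaded 2 h with 2% GloSensor reagent, given compound 30 min at room temperature. Luminescence read before and 20 min after 0.1 nM hNppA.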
Luciferase inh – Firefly luciferase inhibition profiling of diverse chemical library using quantitative high-throughput screening; 76,000 compounds, 2.5% hits; Potency, µM (series often up to 115 µM), hits mostly inhibitors; AID 1347043, 2019; Luciferin 4-monooxygenase (Photinus pyralis), P08659; purified P. pyralis luciferase, luminescence, biochemical; note: nearly all actives have a fitted effect of over 65% in size
Target sequence (P08659 whole entry, looked up): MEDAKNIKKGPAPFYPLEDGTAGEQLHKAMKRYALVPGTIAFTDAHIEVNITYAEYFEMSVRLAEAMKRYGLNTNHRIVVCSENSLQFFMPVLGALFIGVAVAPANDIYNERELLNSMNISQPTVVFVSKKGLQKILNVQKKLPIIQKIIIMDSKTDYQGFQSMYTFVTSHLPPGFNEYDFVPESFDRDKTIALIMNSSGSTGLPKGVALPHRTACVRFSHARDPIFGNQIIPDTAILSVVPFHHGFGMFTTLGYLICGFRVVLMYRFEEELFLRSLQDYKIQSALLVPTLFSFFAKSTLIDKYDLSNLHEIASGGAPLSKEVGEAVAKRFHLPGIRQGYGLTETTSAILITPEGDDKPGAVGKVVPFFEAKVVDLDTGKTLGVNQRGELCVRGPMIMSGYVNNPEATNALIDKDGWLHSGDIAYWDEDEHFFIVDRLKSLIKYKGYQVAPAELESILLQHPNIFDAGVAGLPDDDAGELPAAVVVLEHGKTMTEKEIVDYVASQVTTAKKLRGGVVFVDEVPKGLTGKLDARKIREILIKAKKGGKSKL
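Purified 10nM P. pyralis luciferase with 10uM D-luciferin and 10uM ATP in 50mM Tris acetate pH 7.5, 10mM Mg acetate, 0.01% Tween-20, 0.05% BSA. qHTS titration; luminescence read by CCD imager.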
Active calls of the source: *; i = inactive; ? = inconclusive; / = no result given; [ ] = dose if it differs, or a comment. Most compounds without a hit are left out; they make up all but 11% or so of the library. Unless noted, calls come from the whole dose curve; as a rule, active = well fitted curve in the direction sought with a large enough effect; inconclusive = small, poorly fitted or top-dose-only effect, or another doubt; inactive = no such curve, though single readings can be large; an effect the other way counts as inactive or inconclusive. % is set by controls: 0 for no effect and ±100 for the full control effect; potency is the fitted concentration of half-maximal effect.

SMILES	HEK293 tox	NIH3T3 tox	NPR1 antag	Luciferase inh
CC[C@H]1CN(S(=O)(=O)c2ccccc2)CC[C@H]1CC(=O)NCCOC	-14%[172 µM]	-27%[174 µM]	0%[70.6 µM]	i
O=S(=O)(c1ccc(F)c(F)c1)N1CCC(C2CCNC2)CC1 (stereo not given)	?	-13%	-2%	i
COc1ccc2c(c1)CCN=C2C[C@H]1CN(C(=O)C(C)(C)C)CC[C@H]1CC(=O)O	112µM*	?	-10%[70.6 µM]	i
COc1ccc(N2Cc3c(NCC4CCCCCC4)ncnc3N(C)CC2=O)cc1	79µM*	?	-2%	i
CN(C)Cc1ccc(-c2cc3c(ccn3Cc3cccnc3)c(C3=CCOCC3)n2)cc1	56µM*	25µM*	-9%[70.6 µM]	i
O=C(CCl)N1CCC2(CC1)CC(c1cccc(C(F)(F)F)c1)=NO2	79µM*	?	/	/
C=CCOC(=O)C1=C(C)N=C2SC=C(CC(=O)N3CCOCC3)N2C1c1ccc(C)cc1C (stereo not given)	?	-15%	?	?
Cc1cc(F)cc(CN2CCOc3cc([S+](=O)([O-])N(C)C)ccc3C2)c1	79µM*	40µM*	-25%[70.6 µM]	i
Fc1ccc(-c2cnc3n2C[C@H](CNCc2ccc4c(c2)OCO4)OC3)cc1	100µM*	89µM*	?	i
CC1=C[C@@H](CC#N)[C@H](C(C)C)C[C@H]1CC(=O)NCc1ccc(F)cc1	89µM*	?	1%[70.6 µM]	i
O=C(c1nc(-c2ccc(F)cc2)c2ccccn12)N1CCN(c2ncccn2)CC1	?	?	-3%	i
CC1(C)[C@H](Cc2cc(COc3ccccc3)on2)C[C@@H]1NC(=O)C1CCCC1	?	?	?	i
COc1ccc(CN2CCc3oc(C)c(C(=O)N4CCCCCC4)c3C2)cc1	?	?	-14%	i
COc1cc2c(cc1CNC(=O)Cn1nc(C)n(Cc3ccccc3)c1=O)CCC2	?	?	2%	i
CN1CCCC2(C1)CN(Cc1cccnc1)c1ccc(C(=O)NCc3cccs3)cc12 (stereo not given)	?	?	6%[70.6 µM]	i
COc1ccc(C(=O)NC2CCN(Cc3cccc(-c4ccc(F)c(F)c4)c3)CC2)cc1	?	22µM*	/	/
CN1C(=O)CCC2(CNC(=O)c3ccncc3)CCCC=C12 (stereo not given)	0%	0%	7%	i
COc1cccc(-c2cc(C3CCN(C(=O)Nc4ccccc4OC)CC3)[nH]n2)c1	32µM*	?	-15%	i
CN(C)C[C@@H]1CN(C2CCOCC2)C[C@H]1NC(=O)c1ccc(F)c(Cl)c1	79µM*	?	-10%	i
Cc1ccc(-c2cc(C(=O)NCc3ccc(C(F)(F)F)cc3)c3cnn(C)c3n2)c(C)c1	35µM*	?	/	/
CN1CCN(C(=O)c2cc(-c3cccc(C(F)(F)F)c3)nc3c2cnn3C)CC1	?	32µM*	/	/
COc1cccc(N2C(=O)NC(=NC3CCCCC3)C23CCN(Cc2ccc(F)cc2)CC3)c1	-15%	0%	/	/
COc1cccc(CNC(=O)c2cn3cc(-c4cccnc4)sc3n2)c1	-31%	?	/	/
Cc1nn(-c2ccc(C(C)(C)C)cc2)c(C)c1[C@@H]1C=C[C@@H](NCc2ccco2)C1	11µM*	?	-30%[70.6 µM]	50µM*
Cc1ccc(Nc2ccnc(N3CCC(NC(=O)c4ccc(Cl)nc4)CC3)n2)cc1	40µM*	40µM*	/	/
SMILES	HEK293 tox	NIH3T3 tox	NPR1 antag	Luciferase inh
COc1ccccc1Nc1ccnc(N2CCC[C@H]2C(=O)NC2CCCC2)n1	?	-22%	/	/
COc1ccc2[nH]cc(CCNC(=O)c3ccc(N4CC5CC(C4)[C@H]4CCCC(=O)N4C5)nc3)c2c1 (stereo not given in full)	-18%	-29%	-2%	i
CN1CCN(CCNC(=O)c2cc(-c3ccccc3)cn2C)CC1	-7%	-4%	2%	i
CN(C)c1ccc(C(=O)NC2CCCN(c3cc(-c4ccccc4)[nH]n3)C2)cc1 (stereo not given)	?	?	-14%	28µM*
COc1ccc(-c2cc(C(=O)NCCc3ccccc3F)c3cnn(C)c3n2)cc1	32µM*	?	/	/
COc1ccc(C(=O)N[C@@H]2CN(c3ncccn3)C[C@H]2CN(C)C)cn1	i	i	5%	i
O=C(NCc1cccc(C(F)(F)F)c1)C1CCN(c2ccnc3ccnn23)CC1	35µM*	?	/	/
O=C(C[C@@H]1CCNC[C@@H]1Cc1cc(COc2ccccc2)on1)NC1CCCCC1	100µM*	63µM*	4%[70.6 µM]	i
OCC1(CN2CCCC2)CCN(Cc2c(Cl)cccc2Cl)CC1	?	?	2%	i
CN(C)c1cccc(C(=O)NC2CCCN(c3cc(-c4ccc(Cl)cc4)[nH]n3)C2)c1 (stereo not given)	?	?	-19%	?
O=C1CCN(C(=O)C2CCCC2)CCCC(c2nc(-c3ccccc3)no2)CCN1 (stereo not given)	?	4%	-5%	i
CC1=C[C@@H](CNCc2ccco2)[C@H](C(C)C)C[C@H]1Cc1nnc(C(C)(C)C)o1	63µM*	100µM*	1%[70.6 µM]	i
COc1ccc(-c2noc([C@@H]3Cc4nc[nH]c4CN3Cc3ccccc3)n2)cc1	?	?	-2%[70.6 µM]	?
COc1cccc(N2C(=O)NC(=NC3CCCCC3)C23CCCN(Cc2ccsc2)C3)c1 (stereo not given)	?	40µM*	/	/
O=C(Cc1ccccc1)Nc1ccc([C@@H](O)[C@H]2COCC(=O)N2Cc2ccccc2)cc1	-13%[172 µM]	-18%[174 µM]	2%[70.6 µM]	i
COC(=O)[C@@H]1Cc2c([nH]c3ccccc23)[C@H]2C[C@@H](NCCN(C)C)C[C@@H](c3ccc(F)cc3)N21	20µM*	14µM*	0%	i
O=C(Nc1cccc(Br)c1)N1CCC2(CC1)SCC(=O)N2Cc1ccco1	28µM*	16µM*	?	?
COC(=O)C1=C(C)N=C2SC=C(CC(=O)N3CCCC3)N2C1c1ccccc1Cl (stereo not given)	?	-10%	-19%	i
CCc1nc(NCCc2cc(OC)cc(OC)c2)c2cnn(C)c2n1	?	?	2%	i
CCOc1ccccc1CN1CC[C@H](c2n[nH]c(C)n2)[C@H](NC(=O)C2CC2)C1	-13%	-25%	4%	i
Cc1ccc(C(=O)N2CCC3(CC2)CC(c2cccnc2)=NO3)cc1	?	?	16%[70.6 µM]	i
Fc1ccc(-c2cnc([C@@H]3COCCN3Cc3cnc4ccccc4c3)[nH]2)c(F)c1	89µM*	?	-14%[70.6 µM]	i
O=C1CC2(CCN(Cc3cccc(OCc4ccccc4Cl)c3)CC2)CN1	?	?	9%	?
CCCN1CCC2(CCN([S+](=O)([O-])c3cccs3)CC2)Oc2ccccc21	45µM*	?	-3%	i
COc1ccc(C(=O)N2CCC3(CC2)CCC(O)(CN(C)C)CC3)cn1	-4%	-11%	/	/
Cc1ccc(C)c(-c2cc3c(=O)n(CCNC(=O)c4ccccc4)ccn3n2)c1	?	?	-13%	i
Cc1cc(C)c(CNC(=O)c2nc(-c3ccc(CN(C)C)cc3)cc3c2ccn3C(C)C)c(=O)[nH]1	?	14µM*	-2%	i
COC(=O)[C@@H]1Cc2c([nH]c3ccccc23)[C@@H]2C[C@@H](NC(C)C)C[C@@H](c3ccc(F)cc3)N12	28µM*	28µM*	1%	i
